Compound activity from PubChem BioAssay.
This is a sample that favours compounds with a hit; in the whole collection about 8.9% have one here.
ALDH1A1 inh = inhibitors of human aldehyde dehydrogenase 1A1; P00352; Purified ALDH1A1, NADH fluorescence, propionaldehyde substrate; Potency, µM (doses to about 75.3 µM), for inactives: top-dose activity, negative = inhibition, hits mostly inhibitors; 220,000 tested, 7.3% active; active = well fitted inhibition curve with a large enough effect, not every such curve was filed as active; inconclusive = small, poorly fitted or top-dose-only effect, or another doubt; inactive = no such curve, though single readings can be large or run the other way;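 also: potency is read from the fitted curve at half-maximal effect; plate controls were no enzyme wells and a reference inhibitor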
NPSR antagonist = antagonists of human neuropeptide S receptor cAMP signaling | CHO-NPSR cells, cAMP TR-FRET, antagonist mode | 220,000 tested, 1% active | Potency, µM (highest dose often 38.3 µM), for the others: at the highest dose activity change, negative = inhibition, most hits filed as inhibitors | Q6W5P4; also: potency is read from the fitted curve at half-maximal effect; nearly all actives have a fitted effect of over 50% in size
IMPase Li cell = membrane-permeable IMPase blocker, potentiated with lithium; CHO-M1 cells, IP1 TR-FRET (IP-One), carbachol + lithium; Potency, µM (highest dose often 59.4 µM), without a hit: at the highest dose activity, negative = IMPase inhibition, actives largely listed as inhibitors; 210,000 tested, 0.35% active;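 also: IP1 builds up when IMPase is blocked and the TR-FRET signal falls; potency is read from the fitted curve at half-maximal effect; plate controls were basal vehicle for no effect and high inhibitor control for full effect; nearly all actives have a fitted effect of over 50% in size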
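Test compounds were applied to CHO-M1 cells previously cultured for 16–30 h at 2000 per well. A small lithium amount accompanied them; after 30 min at 37C, IP1 was quantified by TR-FRET.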
HPGD block = inhibitors of human 15-hydroxyprostaglandin dehydrogenase (HPGD) | Potency, µM, inactives show at the highest dose activity change, negative = inhibition, most hits filed as inhibitors | purified HPGD, NADH fluorescence kinetic, PGE2 substrate | 150,000 tested, 4.3% active; active = well fitted inhibition curve with a large enough effect, not every such curve was filed as active; inconclusive = small, poorly fitted or top-dose-only effect, or another doubt; inactive = no such curve, though single readings can be large or run the other way; also: potency is read from the fitted curve at half-maximal effect
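20 nM HPGD preincubated 15 min at room temperature with compound in 50 mM Tris-HCl pH 8, 0.01% Tween 20. Started with 1 mM NAD+ and 30 uM prostaglandin E2; NADH fluorescence (360/450 nm) read 5 times over 30-s intervals, last minus first.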
IMPase cell inh = membrane-permeable compound that blocks inositol monophosphatase. P97697. CHO-M1 cells, IP1 accumulation, HTRF TR-FRET ratio. inhibition (IP1 accumulation), % at 46.1 µM. 120,000 tested, under 10 active. AID 901; active = well fitted curve in the direction sought with a large enough effect in the signal ratio, not every such curve was filed as active; inconclusive = small, poorly fitted or top-dose-only effect, or a change in a side signal; inactive = no such curve, though single readings can be large or run the other way; the % refers to the signal ratio;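 also: cells stimulated with carbachol in lithium chloride buffer; plate controls were DMSO basal wells for no effect and reference inhibitor wells for full effect; higher means more IMPase inhibition seen as more IP1 and lower FRET ratio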
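Carbachol-driven Gq signalling in CHO-M1 cells (2000/well) generates IP1. Compounds that block IMPase raise IP1 and so reduce the FRET signal from Eu-anti-IP1 and d2-IP1 after a 10 min room-temperature lysis.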
ALOX12 inhib = 12-hLO (ALOX12) enzyme inhibition; purified 12-hLO, xylenol orange hydroperoxide absorbance; Potency, µM (doses to about 57.1 µM), without a hit: top-dose activity change, negative = inhibition, most hits filed as inhibitors; 150,000 tested, 0.12% active; AID 1452; also: potency is read from the fitted curve at half-maximal effect; nearly all actives have a fitted effect of over 55% in size
Target sequence (P18054 whole entry, looked up): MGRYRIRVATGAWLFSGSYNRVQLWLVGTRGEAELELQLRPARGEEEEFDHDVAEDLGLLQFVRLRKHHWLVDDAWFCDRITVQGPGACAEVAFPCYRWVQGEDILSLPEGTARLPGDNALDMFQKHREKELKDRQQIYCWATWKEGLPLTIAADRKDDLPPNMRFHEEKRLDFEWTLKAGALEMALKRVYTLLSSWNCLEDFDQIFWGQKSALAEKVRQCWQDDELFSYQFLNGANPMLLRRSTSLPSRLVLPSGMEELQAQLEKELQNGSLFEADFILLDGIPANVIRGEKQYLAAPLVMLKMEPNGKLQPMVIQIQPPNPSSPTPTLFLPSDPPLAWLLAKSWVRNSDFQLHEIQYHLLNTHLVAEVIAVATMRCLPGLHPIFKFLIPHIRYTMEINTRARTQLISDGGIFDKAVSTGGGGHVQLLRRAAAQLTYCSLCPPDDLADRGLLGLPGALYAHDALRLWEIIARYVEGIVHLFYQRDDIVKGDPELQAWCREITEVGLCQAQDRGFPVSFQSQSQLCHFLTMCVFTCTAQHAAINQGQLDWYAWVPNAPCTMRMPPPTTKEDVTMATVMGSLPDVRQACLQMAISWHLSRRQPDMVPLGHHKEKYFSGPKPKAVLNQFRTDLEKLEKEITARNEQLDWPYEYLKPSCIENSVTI
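Purified human 12hLO (150 nM final) was preincubated with compounds for 15 min at room temperature in 25 mM Hepes pH 7.0, 0.01% Triton X-100, then reacted with 40 uM arachidonic acid for 30 min. Hydroperoxide was detected with ferrous iron/xylenol orange.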
Starred values were filed as active, the others as inactive; ? = inconclusive; . = no result shown; [ ] = dose if it differs, or a comment. Unless noted, calls follow the shape of the dose curve; as a rule, active = well fitted curve in the direction sought with a large enough effect; inconclusive = small, poorly fitted or top-dose-only effect, or another doubt; inactive = no such curve, though single readings can be large; an effect the other way counts as inactive or inconclusive. Unless noted, % is scaled to controls: 0 for no effect and ±100 for the full control effect.

SMILES	ALDH1A1 inh	NPSR antagonist	IMPase Li cell	HPGD block	IMPase cell inh	ALOX12 inhib
Cc1cc(C)c(S(=O)(=O)/N=C2\C=CC(=O)C(Cl)=C2)c(C)c1	?	0%[46.1 µM]	21%[38.3 µM]	20µM*	5	?
O=C(O)C1=C(C(=O)Nc2cccc(C(F)(F)F)c2)CCCC1	4%	54%	-8%	.	.	.
COc1ccccc1-n1c(C)nc2cc(C(=O)O)ccc21	-14%	-6%[46.1 µM]	11%[38.3 µM]	-23%	?	5%
O=C(CCCCCN1C(=O)c2ccccc2C1=O)Nc1nccs1	-1%	-25%[46.1 µM]	1%[38.3 µM]	7.1µM*	-5	-1%
NC(=O)C1(N2CCCCC2)CCN(c2ccc3nnc(-c4ccccc4)n3n2)CC1	4%	-10%[46.1 µM]	1%[38.3 µM]	-15%	-2	2%
N#Cc1ccccc1Cn1cc(/C=C/[N+](=O)[O-])c2ccccc21	3.5µM*	?	23%	40µM*	.	-7%
COc1cccc(NC(=O)N2CCCc3ccccc32)c1	?	5%	12%	.	.	.
O=[N+]([O-])c1ccccc1S(=O)(=O)NCc1ccco1	0%	23%	1%	.	.	.
Cn1nc(C(=O)NCc2ccco2)c2ccccc2c1=O	13µM*	13%	5%	-17%	.	-1%
O=C(Nc1ccncc1)c1cccc(F)c1	6%	-11%[46.1 µM]	1%[38.3 µM]	1%	0	4%
CCN(CC)c1ccc(/C=N/NC(=O)c2ccc([N+](=O)[O-])cc2)cc1	28µM*	15%	-3%	.	.	.
CC(C)CCNC(=O)C12CN(Cc3ccccc3)CC1C(c1ccc([N+](=O)[O-])cc1)=NO2 (centres undefined)	2.8µM*	?	9%	-22%	5	-4%
COc1ccccc1CN1CCSCC1	-9%	-8%[46.1 µM]	20%[38.3 µM]	5%	0	0%
O=c1cc(-c2ccccc2O)oc2cc(O)ccc12	4%	.	-23%	?	.	-3%
Cc1nn(C(C)(C)C)c(OC(=O)c2ccco2)c1Sc1ccccc1	4%	-22%[46.1 µM]	5%[38.3 µM]	-10%	8	-1%
CC(=O)N/C(=C\c1ccccc1)C(=O)OCC(=O)N1CCCCCC1	11µM*	10%[46.1 µM]	.	.	1	3%
COc1ccc(C(=O)/C=C/C(=O)N(CC(=O)NCCC(C)C)Cc2cccs2)c(O)c1	?	?	19%	.	.	.
COc1cc(-c2ccccc2)nc2ccccc12	-1%	-4%[46.1 µM]	21%	28µM*	22	-9%
CCSC1=N/C(=C\c2ccc(-c3ccccc3[N+](=O)[O-])o2)C(=O)S1	0.32µM*	-25%[46.1 µM]	-7%[38.3 µM]	-19%	10	?
CCOC(=O)C1=C(C)NC(=O)NC1C (centres undefined)	22%	0%[46.1 µM]	12%[38.3 µM]	-1%	-11	0%
O=S(=O)(c1ccccc1)c1cnn2c(C(F)(F)F)cc(-c3ccccc3)nc12	5%	-7%[46.1 µM]	-10%[38.3 µM]	?	3	5%
NC(=S)NNc1cc(Cl)cc(Cl)c1	2µM*	-4%[46.1 µM]	11%[38.3 µM]	-14%	8	?
C=CC[n+]1c(C)csc1Nc1ccc(C(=O)O)cc1	-1%	1%	0%	.	.	.
Cn1cc(C(=O)NCc2cccnc2)c(=O)c2cc(S(=O)(=O)N3CCCCCC3)ccc21	10%	-18%	11%	.	.	.
COc1ccc(CCCC(=O)NC2CCCCC2C)c(C)c1 (centres undefined)	16µM*	-13%[46.1 µM]	-6%[38.3 µM]	3.5µM*	9	-1%
SMILES	ALDH1A1 inh	NPSR antagonist	IMPase Li cell	HPGD block	IMPase cell inh	ALOX12 inhib
O=C(/C=C/c1ccco1)NCc1ccc2c(c1)OCO2	20µM*	6%	3%	.	.	.
Cc1cccc(-c2c3c(=O)n(C)c(=O)n(C)c3cn2CC2CCCO2)c1 (centres undefined)	20µM*	-14%[46.1 µM]	0%[38.3 µM]	-21%	-2	-6%
Cc1cccc(-n2ncc3c(N4CC(C)CC(C)C4)ncnc32)c1 (centres undefined)	25µM*	-25%[46.1 µM]	11%[38.3 µM]	-30%	3	-3%
COc1cc(OC)c(C2=NOC(C(=O)Nc3c(C)nn(CC(=O)N4CCCC4)c3C)C2)cc1Cl (centres undefined)	-6%	-12%[46.1 µM]	-2%[38.3 µM]	-18%	1	4%
CC(C)OC(=O)/C(C#N)=C/c1ccc(-c2ccc(Cl)c(Cl)c2)o1	.	.	.	.	-12	.
CCOC(=O)/C(=C\c1cn(C)c2ccccc12)[N+](=O)[O-]	6.3µM*	-31%	10%	3.5µM*	6	1%
O=C(O)c1cccc(-c2ccc(/C=c3/sc4nc5ccccc5n4c3=O)o2)c1	?	38%	.	.	.	.
Cc1cc(C)c(S(=O)(=O)N2CCCCC2)cc1N(C)S(=O)(=O)c1ccc(Cl)cc1	7%	-19%[46.1 µM]	13%	-9%	19	1%
COc1ccc(CNC(=O)CSc2nnnn2-c2ccccc2)cc1	11µM*	-11%[46.1 µM]	-10%[38.3 µM]	-10%	-4	-6%
COc1ccc(OC)c(C2C(C#N)=C(N)Oc3cc(N)ccc32)c1 (centres undefined)	11µM*	8%[46.1 µM]	19%[38.3 µM]	-7%	8	-19%
CC(C)OC(=O)CNc1n[nH]c(=S)[nH]c1=O	-9%	?	11µM*	.	.	.
C#CC[N+]1(CC#Cc2ccccc2)CCCCC1	-3%	19%	8%	.	.	.
COCc1cc(C)nc2sc(C(=O)N3CCCCC3)c(N)c12	18µM*	-2%[46.1 µM]	7%[38.3 µM]	0.25µM*	-2	3%
NS(=O)(=O)c1ccc(Oc2ccc(S(N)(=O)=O)cc2)cc1	50%	18%	3%	.	.	.
CCOC(=O)c1c(N)sc(C(=O)Nc2ccccc2)c1C	10µM*	15%	1%	.	.	.
CNC(=S)N/N=C/c1c(C)nn(-c2cccc(Cl)c2)c1Cl	-4%	14%	-1%	-10%	18	0%
COc1ccc(Oc2ncc3nc(C)c(=O)n(Cc4cccc(OC)c4)c3n2)cc1	?	.	23%	.	.	.
O=C(NNC1OC(CO)C(O)C(O)C1O)c1cccc(Br)c1 (centres undefined)	11µM*	22%	-5%	.	.	.
Cc1c(Nc2cc(N3CCCCCC3)c3nonc3c2[N+](=O)[O-])c(=O)n(-c2ccccc2)n1C	5%	-13%[46.1 µM]	-2%[38.3 µM]	11µM*	5	-2%
CC(C)n1nc(C(=O)Oc2cc(Cl)ccc2Cl)c2ccccc2c1=O	6%	-41%	0%	-7%	.	2%
CC1(C)C/C(=N\O)c2cc3c(nc2C1)CCCC3	-8%	-3%[46.1 µM]	24%[38.3 µM]	-3%	-12	-1%
Cc1[nH]nc(Nc2ccccc2)c1[N+](=O)[O-]	-3%	13%[46.1 µM]	-12%[38.3 µM]	-28%	4	-1%
